Reference: PubChem BioAssay (NCI)
The panel holds about 83,000 compounds, 20% with a hit somewhere; the sample as a whole holds those more often.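 Step 1: grow cells in 96-well plates. Step 2: add test compound at a single concentration. Step 3: incubate 48 h. Step 4: record percent growth.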 Active and inactive are the calls of the source. How the source made its calls: active means growth percent below 10; inactive means the rest.

Columns and labels:
Assay in all cases: NCI-60 one-dose screen, 48 h (100 = growth as untreated, 0 = no growth, -100 = all killed)
Conditions in all cases: 10 µM unless noted
NCI-H23 lung = system: NCI-H23 lung
NCI-H226 lung = system: NCI-H226 lung
NCI-H322M lung = system: NCI-H322M lung
HOP-62 NSCLC = system: HOP-62 NSCLC
NCI-H460 lung = system: NCI-H460 lung
HOP-92 NSCLC = system: HOP-92 NSCLC
NCI-H522 lung = system: NCI-H522 lung
A549/ATCC NSCLC = system: A549/ATCC NSCLC
786-0 renal = system: 786-0 renal
COLO 205 colon = system: COLO 205 colon
DU-145 prostate = system: DU-145 prostate
K-562 leukemia = system: K-562 leukemia
MDA-MB-231 breast = system: MDA-MB-231 breast
RXF 393 renal = system: RXF 393 renal
SF-268 CNS = system: SF-268 CNS
SF-295 CNS = system: SF-295 CNS
SF-539 CNS = system: SF-539 CNS
UACC-257 melanoma = system: UACC-257 melanoma
M14 melanoma = system: M14 melanoma
MALME-3M melanoma = system: MALME-3M melanoma

Measured: growth

COc1ccc(Nc2cc(C)nc(N3CCN(c4ccnc5cc(Cl)ccc45)CC3)n2)cc1
active: COLO 205 colon 8.4%
inactive: NCI-H23 lung 41.2% | NCI-H226 lung 60.6% | NCI-H322M lung 26.9% | HOP-62 NSCLC 36.7% | NCI-H460 lung 18.5% | HOP-92 NSCLC 25.3% | NCI-H522 lung 38% | A549/ATCC NSCLC 26.3% | 786-0 renal 29.1% | DU-145 prostate 58% | K-562 leukemia 10.1% | MDA-MB-231 breast 17.7% | RXF 393 renal 51.4% | SF-268 CNS 52.6% | SF-295 CNS 15.9% | SF-539 CNS 54.7% | UACC-257 melanoma 62.6%

Cc1cc(N2CCN(c3ccnc4cc(Cl)ccc34)CC2)nc(N2CCOCC2)n1
inactive: NCI-H23 lung 84.4% | NCI-H226 lung 88.6% | NCI-H322M lung 95.3% | HOP-62 NSCLC 91.9% | NCI-H460 lung 96.7% | HOP-92 NSCLC 66.2% | NCI-H522 lung 85.3% | A549/ATCC NSCLC 89.4% | 786-0 renal 97.8% | COLO 205 colon 73% | DU-145 prostate 88.1% | K-562 leukemia 55.9% | MDA-MB-231 breast 64.1% | RXF 393 renal 80.6% | SF-268 CNS 87.4% | SF-295 CNS 81.1% | SF-539 CNS 96.6% | UACC-257 melanoma 88.6% | M14 melanoma 87.2%

CN1CCN(c2ccc(Nc3c4ccccc4nc4ccccc34)cc2)CC1
inactive: NCI-H23 lung 105% | NCI-H226 lung 107% | NCI-H322M lung 120% | HOP-62 NSCLC 110% | NCI-H460 lung 104% | HOP-92 NSCLC 178% | NCI-H522 lung 99.7% | A549/ATCC NSCLC 98.2% | 786-0 renal 102% | COLO 205 colon 114% | DU-145 prostate 111% | K-562 leukemia 105% | MALME-3M melanoma 103% | MDA-MB-231 breast 105% | RXF 393 renal 110% | SF-268 CNS 107% | SF-539 CNS 99.6% | UACC-257 melanoma 103% | M14 melanoma 113%

COc1ccc(/C=C\c2cc(OC)c(OC)c(OC)c2)cc1OCC(=O)Nc1ccc2nc(C)sc2c1
active: NCI-H522 lung -2.14%
inactive: NCI-H23 lung 37.6% | NCI-H226 lung 24.8% | NCI-H322M lung 69.9% | HOP-62 NSCLC 44.4% | NCI-H460 lung 24.5% | HOP-92 NSCLC 52% | A549/ATCC NSCLC 30.5% | 786-0 renal 79.6% | COLO 205 colon 75% | DU-145 prostate 64.6% | K-562 leukemia 18.4% | MALME-3M melanoma 42.2% | MDA-MB-231 breast 37.1% | RXF 393 renal 70.3% | SF-268 CNS 52.1% | SF-539 CNS 57.1% | UACC-257 melanoma 58.5% | M14 melanoma 25.9%

O=C(CN(C(=O)Cn1c(=O)n2nnnc2c2ccccc21)c1ccccc1C(F)(F)F)Nc1ccc(C(F)(F)F)cc1
inactive: NCI-H23 lung 103% | NCI-H226 lung 104% | NCI-H322M lung 107% | HOP-62 NSCLC 107% | NCI-H460 lung 105% | HOP-92 NSCLC 92.8% | NCI-H522 lung 98% | A549/ATCC NSCLC 104% | 786-0 renal 103% | COLO 205 colon 112% | DU-145 prostate 110% | K-562 leukemia 101% | MALME-3M melanoma 103% | MDA-MB-231 breast 104% | RXF 393 renal 116% | SF-268 CNS 103% | SF-295 CNS 104% | SF-539 CNS 101% | UACC-257 melanoma 115% | M14 melanoma 102%

COc1cc(Nc2cc(C)nc(N3CCN(c4ccnc5cc(Cl)ccc45)CC3)n2)cc(OC)c1
inactive: NCI-H226 lung 22.9% | HOP-62 NSCLC 10.1% | SF-268 CNS 15.1% | UACC-257 melanoma 49.2%
active: NCI-H23 lung 9.55% | NCI-H322M lung 8.83% | NCI-H460 lung 2.55% | HOP-92 NSCLC 5.3% | NCI-H522 lung 9% | A549/ATCC NSCLC 4.7% | 786-0 renal -13.1% | COLO 205 colon -24.4% | DU-145 prostate 2.17% | K-562 leukemia 8.3% | MDA-MB-231 breast -35.1% | RXF 393 renal 4.88% | SF-295 CNS 0.307% | SF-539 CNS -16.9% | M14 melanoma 4.43%

NC(=O)c1cc(I)ccc1NC(=O)/C=C/c1ccccc1Cl
inactive: NCI-H23 lung 43.4% | NCI-H226 lung 44.1% | NCI-H322M lung 55.5% | HOP-62 NSCLC 83% | HOP-92 NSCLC 48.3% | A549/ATCC NSCLC 15.7% | 786-0 renal 48.1% | MALME-3M melanoma 67.5% | MDA-MB-231 breast 23.3% | SF-268 CNS 36.8% | UACC-257 melanoma 65.7%
active: NCI-H460 lung 0.527% | NCI-H522 lung -45.9% | COLO 205 colon -26.7% | DU-145 prostate -18.8% | K-562 leukemia 5.46% | RXF 393 renal -17.9% | SF-539 CNS -35.7% | M14 melanoma 4.96%

CCOc1cc2c(cc1OCC)C(c1cc(OC)c(O)cc1Cl)NCC2 (centres undefined)
inactive: NCI-H23 lung 96.7% | NCI-H226 lung 100% | NCI-H322M lung 110% | HOP-62 NSCLC 98.1% | NCI-H460 lung 98.4% | HOP-92 NSCLC 114% | NCI-H522 lung 102% | A549/ATCC NSCLC 88.6% | 786-0 renal 84.1% | DU-145 prostate 110% | K-562 leukemia 53.3% | MALME-3M melanoma 55.2% | MDA-MB-231 breast 88.6% | RXF 393 renal 85.1% | SF-268 CNS 100% | SF-539 CNS 101% | UACC-257 melanoma 99.2%
active: COLO 205 colon -37.4%

O=C(Cn1cccc(Nc2ccccc2)c1=O)Nc1ccccc1
inactive: NCI-H23 lung 113% | NCI-H226 lung 103% | NCI-H322M lung 114% | HOP-62 NSCLC 105% | NCI-H460 lung 106% | HOP-92 NSCLC 97% | NCI-H522 lung 110% | A549/ATCC NSCLC 106% | 786-0 renal 106% | COLO 205 colon 107% | DU-145 prostate 111% | K-562 leukemia 108% | MDA-MB-231 breast 108% | RXF 393 renal 100% | SF-268 CNS 107% | SF-295 CNS 106% | SF-539 CNS 97.1% | UACC-257 melanoma 99.6% | M14 melanoma 102%

COc1ccc(NC2=C(Sc3nc(C)cc(C)n3)C(=O)N(Cc3ccccc3)C2=O)cc1Cl
inactive: NCI-H23 lung 84.5% [30 µM] | NCI-H226 lung 79.9% [30 µM] | NCI-H322M lung 111% [30 µM] | HOP-62 NSCLC 96.3% [30 µM] | NCI-H460 lung 60.7% [30 µM] | HOP-92 NSCLC 26.9% [30 µM] | NCI-H522 lung 85.7% [30 µM] | A549/ATCC NSCLC 74.3% [30 µM] | 786-0 renal 80.4% [30 µM] | COLO 205 colon 110% [30 µM] | DU-145 prostate 113% [30 µM] | K-562 leukemia 69.7% [30 µM] | MALME-3M melanoma 95.4% [30 µM] | MDA-MB-231 breast 85.4% [30 µM] | RXF 393 renal 50.8% [30 µM] | SF-268 CNS 57.8% [30 µM] | SF-295 CNS 39.6% [30 µM] | SF-539 CNS 101% [30 µM] | UACC-257 melanoma 43.9% [30 µM] | M14 melanoma 95.9% [30 µM]

CCc1c(Nc2ccccc2C)nc(N)[nH]c1=O
inactive: NCI-H23 lung 117% | NCI-H226 lung 103% | NCI-H322M lung 103% | HOP-62 NSCLC 100% | NCI-H460 lung 108% | HOP-92 NSCLC 93.7% | NCI-H522 lung 99% | A549/ATCC NSCLC 114% | 786-0 renal 109% | COLO 205 colon 109% | DU-145 prostate 111% | MALME-3M melanoma 102% | MDA-MB-231 breast 114% | RXF 393 renal 112% | SF-268 CNS 101% | SF-295 CNS 105% | SF-539 CNS 103% | UACC-257 melanoma 115%

COc1ccc(CN2c3ccccc3Oc3ccccc32)cc1F
active: NCI-H522 lung -13.2%
inactive: NCI-H23 lung 71.8% | NCI-H226 lung 101% | NCI-H322M lung 91.5% | HOP-62 NSCLC 52.1% | NCI-H460 lung 47.6% | HOP-92 NSCLC 66.6% | A549/ATCC NSCLC 43.7% | 786-0 renal 79.2% | COLO 205 colon 41.7% | DU-145 prostate 95.9% | MALME-3M melanoma 59.2% | MDA-MB-231 breast 53.1% | RXF 393 renal 84.5% | SF-268 CNS 84.7% | SF-295 CNS 33% | SF-539 CNS 64.7% | UACC-257 melanoma 58.9% | M14 melanoma 33.6%

COc1ccc(O)c(N=Nc2nccs2)c1
inactive: NCI-H23 lung 87.9% | NCI-H226 lung 92.2% | NCI-H322M lung 91.4% | HOP-62 NSCLC 94.2% | NCI-H460 lung 101% | HOP-92 NSCLC 49.4% | NCI-H522 lung 88.2% | A549/ATCC NSCLC 91.1% | 786-0 renal 70.6% | COLO 205 colon 94.8% | DU-145 prostate 94.9% | MALME-3M melanoma 102% | MDA-MB-231 breast 39.3% | RXF 393 renal 87.9% | SF-268 CNS 67.9% | SF-295 CNS 103% | SF-539 CNS 96.8% | UACC-257 melanoma 93.7%

CCOc1nc(-c2ccccc2)cc2c(O)c(C(=O)N/N=C/c3ccc(O)cc3O)[nH]c(=O)c12
active: NCI-H23 lung 3.35% | HOP-92 NSCLC -12.1% | RXF 393 renal -35.2% | UACC-257 melanoma -29.1%
inactive: NCI-H226 lung 26.4% | NCI-H322M lung 42.2% | HOP-62 NSCLC 27.1% | NCI-H460 lung 61.6% | NCI-H522 lung 10.8% | A549/ATCC NSCLC 46.2% | 786-0 renal 14.4% | COLO 205 colon 15.9% | DU-145 prostate 23.4% | K-562 leukemia 31.5% | MDA-MB-231 breast 43.2% | SF-268 CNS 16.3% | SF-295 CNS 19.3% | SF-539 CNS 16% | M14 melanoma 21.5%

COc1cccc(-c2nn(C(C)(C)C)cc2-c2ccnc(NCCCNS(=O)(=O)c3ccc(C)cc3)c2)c1
inactive: NCI-H23 lung 105% | NCI-H226 lung 101% | NCI-H322M lung 106% | HOP-62 NSCLC 100% | NCI-H460 lung 103% | HOP-92 NSCLC 114% | NCI-H522 lung 99% | A549/ATCC NSCLC 103% | 786-0 renal 103% | COLO 205 colon 121% | DU-145 prostate 107% | K-562 leukemia 101% | MALME-3M melanoma 101% | MDA-MB-231 breast 112% | RXF 393 renal 109% | SF-268 CNS 105% | SF-295 CNS 103% | SF-539 CNS 115% | UACC-257 melanoma 111% | M14 melanoma 105%
